A number with no mark means an inactive call. For some assays here: Measured potencies and affinities stand elsewhere. Calls of active or inactive are those of the source. Unless noted, how the calls were made is not given here.
How the values were obtained:
[1] = antimalarial activity against Dd2 strain (AID 2302;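 active means growth inhibition above 50% at the single 2 µM test dose, taken to imply half-maximal potency below 2 µM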;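 further: 0% = DMSO untreated growth and 100% = chloroquine plus artemisinin killed control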); details: P. falciparum Dd2 in RBCs, LDH growth readout, 72 h; at 2 µM; active compounds read high
[2] = human hepatoma cell viability loss – ATP luminescence, cytotoxicity control for P. falciparum antimalarial project, primary screen (AID 2303;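 active means inhibition above 50%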;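 further: 0% = DMSO wells and 100% = digitonin-killed cells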); details: HepG2 viability, 24-48 h, at 10 µM, active compounds read high
[3] = target: L-lactate dehydrogenase (Plasmodium falciparum (isolate CDC / Honduras)) (UniProt Q27743); assay: PfLDH activity inhibition – cell lysate, 3D7 strain, counter-screen for P. falciparum growth inhibition project (AID 2304);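 further: 0% = vehicle and 100% = reference inhibitor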; details: P. falciparum 3D7 crude extract, LDH APAD/NBT absorbance; at 2 µM; active compounds read high
[4] = inhibition of 3D7 malaria parasite growth – strain 3D7 (AID 2306);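 further: 0% = DMSO wells and 100% = chloroquine plus artemisinin control wells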; details: P. falciparum 3D7 erythrocytic growth, LDH absorbance, 72 h; at 2 µM; active compounds read high
[5] = target: Calcium-dependent protein kinase 1 (Plasmodium falciparum (isolate 3D7)) (UniProt P62344); assay: PfCDPK1 kinase inhibitors, biochemical, TCAMS library (AID 1159585; cut-off not given, nearly all actives have IC50 up to about 0.98 µM;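 further: inhibitors leave more ATP so luminescence rises with inhibition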); details: recombinant PfCDPK1, Kinase-Glo ATP depletion luminescence
[6] = target: Plasmodium falciparum protein kinase 6 (PK6, PF3D7_1337100) (UniProt Q8IDW1); assay: PfPK6 kinase inhibitors, biochemical, TCAMS library (AID 1159586); details: recombinant PfPK6, Kinase-Glo ATP depletion luminescence
[7] = target: Protein kinase 7 (PK7), Plasmodium falciparum 3D7 (PF3D7_0213400) (UniProt Q7YTF7); assay: inhibition of Plasmodium PK7 catalytic activity – biochemical, TCAMS antimalarial set, Kinase-Glo luminescence (AID 1159587); details: recombinant PfPK7, Kinase-Glo ATP depletion luminescence
[8] = target: Calcium-dependent protein kinase 4 (Plasmodium falciparum (isolate 3D7)) (UniProt Q8IBS5); assay: PfCDPK4 kinase inhibitors, biochemical, TCAMS library (AID 1159588; cut-off not given, nearly all actives have IC50 up to about 0.91 µM); details: recombinant PfCDPK4, Kinase-Glo ATP depletion luminescence
Sequence of Calcium-dependent protein kinase 4 (Plasmodium falciparum (isolate 3D7)) (Q8IBS5 whole entry, looked up): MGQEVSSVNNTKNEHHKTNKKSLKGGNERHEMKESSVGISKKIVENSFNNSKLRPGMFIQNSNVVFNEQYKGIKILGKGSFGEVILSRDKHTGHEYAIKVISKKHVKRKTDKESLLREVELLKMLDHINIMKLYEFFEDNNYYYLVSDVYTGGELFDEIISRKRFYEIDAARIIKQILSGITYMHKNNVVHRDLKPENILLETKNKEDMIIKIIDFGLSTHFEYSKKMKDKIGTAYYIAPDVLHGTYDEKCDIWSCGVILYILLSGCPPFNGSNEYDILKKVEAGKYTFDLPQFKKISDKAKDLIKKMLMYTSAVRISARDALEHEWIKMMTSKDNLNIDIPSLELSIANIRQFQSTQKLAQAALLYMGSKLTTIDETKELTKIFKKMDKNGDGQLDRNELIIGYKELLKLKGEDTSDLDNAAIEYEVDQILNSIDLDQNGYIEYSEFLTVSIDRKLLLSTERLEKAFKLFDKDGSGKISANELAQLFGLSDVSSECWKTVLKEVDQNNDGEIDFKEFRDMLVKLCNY

Sequence of Calcium-dependent protein kinase 1 (Plasmodium falciparum (isolate 3D7)) (P62344 whole entry, looked up): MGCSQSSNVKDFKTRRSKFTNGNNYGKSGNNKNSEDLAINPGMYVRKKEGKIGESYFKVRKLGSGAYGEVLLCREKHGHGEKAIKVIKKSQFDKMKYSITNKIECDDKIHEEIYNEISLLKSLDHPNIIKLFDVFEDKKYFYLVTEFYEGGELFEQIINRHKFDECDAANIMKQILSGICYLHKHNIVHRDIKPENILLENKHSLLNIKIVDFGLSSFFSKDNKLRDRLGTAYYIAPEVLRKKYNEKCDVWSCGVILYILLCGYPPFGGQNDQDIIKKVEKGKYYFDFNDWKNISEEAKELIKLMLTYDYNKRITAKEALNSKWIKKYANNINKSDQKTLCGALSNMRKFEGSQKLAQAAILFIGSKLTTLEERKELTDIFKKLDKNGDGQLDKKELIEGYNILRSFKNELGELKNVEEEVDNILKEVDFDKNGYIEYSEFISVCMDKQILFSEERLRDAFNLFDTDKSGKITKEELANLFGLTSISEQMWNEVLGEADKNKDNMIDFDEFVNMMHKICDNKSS
Sequence of Protein kinase 7 (PK7), Plasmodium falciparum 3D7 (PF3D7_0213400) (Q7YTF7 1-343): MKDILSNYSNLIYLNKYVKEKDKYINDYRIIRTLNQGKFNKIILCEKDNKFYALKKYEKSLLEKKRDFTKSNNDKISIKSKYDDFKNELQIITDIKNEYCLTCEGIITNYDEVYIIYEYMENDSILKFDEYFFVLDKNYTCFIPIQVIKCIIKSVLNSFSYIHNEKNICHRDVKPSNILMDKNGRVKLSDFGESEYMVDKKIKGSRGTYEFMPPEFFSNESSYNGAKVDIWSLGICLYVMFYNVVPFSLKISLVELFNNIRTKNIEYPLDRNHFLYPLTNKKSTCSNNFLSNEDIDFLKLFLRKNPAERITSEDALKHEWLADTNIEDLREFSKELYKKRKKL
Sequence of Plasmodium falciparum protein kinase 6 (PK6, PF3D7_1337100) (Q8IDW1 1-305): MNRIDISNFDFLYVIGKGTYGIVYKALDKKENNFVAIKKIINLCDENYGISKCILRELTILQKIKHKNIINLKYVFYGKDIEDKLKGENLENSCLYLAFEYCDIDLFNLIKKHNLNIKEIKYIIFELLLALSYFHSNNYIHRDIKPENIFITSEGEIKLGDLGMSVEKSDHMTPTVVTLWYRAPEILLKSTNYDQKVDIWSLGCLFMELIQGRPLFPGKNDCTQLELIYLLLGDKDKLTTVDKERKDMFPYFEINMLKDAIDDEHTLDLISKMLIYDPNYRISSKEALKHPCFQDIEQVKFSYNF
Sequence of L-lactate dehydrogenase (Plasmodium falciparum (isolate CDC / Honduras)) (Q27743 whole entry, looked up): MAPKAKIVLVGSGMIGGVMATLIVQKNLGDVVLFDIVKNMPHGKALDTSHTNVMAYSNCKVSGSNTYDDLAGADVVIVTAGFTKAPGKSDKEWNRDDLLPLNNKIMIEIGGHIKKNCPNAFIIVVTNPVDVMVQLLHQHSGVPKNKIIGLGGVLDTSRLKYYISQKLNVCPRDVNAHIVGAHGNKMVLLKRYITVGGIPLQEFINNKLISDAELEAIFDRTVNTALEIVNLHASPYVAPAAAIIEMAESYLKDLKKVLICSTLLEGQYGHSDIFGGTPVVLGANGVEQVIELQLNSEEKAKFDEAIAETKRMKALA

| SMILES | growth inhibition [1] | inhibition [2] | inhibition [3] [%] | growth inhibition [4] | outcome [5] | outcome [6] | outcome [7] | outcome [8] |
| --- | --- | --- | --- | --- | --- | --- | --- | --- |
| Cc1nc(C(=O)N2CCCC[C@H]2CNC(=O)c2ccc(-c3ccc(N4CCCC4=O)cc3C)cc2)c(-c2ccc(F)cc2)s1 | 94% (active) | 6% | 8 | 98% (active) | inactive | inactive | inactive | inactive |
| COc1cccc(NC(=O)c2cc([N+](=O)[O-])ccc2NC(=O)CN2CCc3ccccc3C2)c1 | 37% | 5% | -1 | 100% (active) | inactive | inactive | inactive | inactive |
| O=C(C=Cc1ccc(F)cc1)NC1CCC(CCN2CCc3ccc(-c4cnccn4)cc3CC2)CC1 (stereo not given) | 65% (active) | 32% | 1 | 99% (active) | inactive | inactive | inactive | inactive |
| O=C(c1cccc(-c2cccc(-c3nc4ccc(F)cc4[nH]3)c2)c1)N1CCCCC1CN1CCC(O)C1 (stereo not given) | 100% (active) | 36% | -5 | 90% (active) | inactive | inactive | inactive | inactive |
| Cc1cccnc1CNc1nccc2c(C)c(C)[nH]c12 | 28% | 27% | 0 | 100% (active) | inactive | inactive | inactive | inactive |
| NC(=NC1CC1)c1ccc2nc(CCCCCc3nc4ccc(C(N)=NC5CC5)cc4[nH]3)[nH]c2c1 | 72% (active) | -3% | 2 | 89% (active) | inactive | inactive | inactive | inactive |
| COc1cc2ccccc2cc1CCNCCCCNCCc1cc2ccccc2cc1OC | 38% | 100% (active) | 2 | 99% (active) | inactive | inactive | inactive | inactive |
| Cc1cccc2[nH]c(-c3ccc(-c4cccc(CNCCNC(=O)c5ccnn5C)c4)cc3)nc12 | 92% (active) | 17% | -4 | 100% (active) | inactive | inactive | inactive | inactive |
| CCC(C)NS(=O)(=O)c1ccc2nc(Nc3ccc(C)c(Cl)c3)n(C3CCCCC3)c2c1 (stereo not given) | 98% (active) | -8% | 5 | 99% (active) | inactive | inactive | inactive | inactive |
| CCCOc1cc(NC(=O)Nc2ccnc3ccccc23)cc(OCCC)c1 | 98% (active) | 6% | -1 | 102% (active) | inactive | inactive | inactive | inactive |
| O=C(C=Cc1ccc(Cl)c(Cl)c1)NCCCCCN1CCCC(CCCNC(=O)/C=C/c2ccccc2)C1 (stereo not given) | 12% | 92% (active) | -4 | 98% (active) | inactive | inactive | inactive | inactive |
| COc1ccc(NC(=O)[C@H](Cc2ccccc2)Nc2cc(C)nc(NCCOc3ccccc3)n2)cc1 | 25% | 11% | 3 | 98% (active) | inactive | inactive | inactive | inactive |
| COc1ccc(NC(=O)c2cc(NC(=O)C3(N)CC3)c(=O)n(Cc3ccc(C(N)=O)cc3)c2)cc1 | 72% (active) | 21% | 3 | 95% (active) | inactive | inactive | inactive | inactive |
| Cc1ccc(Nc2nc(C)cc(Nc3cccc(NS(C)(=O)=O)c3)n2)cc1 | 8% | -3% | 0 | 96% (active) | inactive | inactive | inactive | inactive |
| O=C(c1ccc2ccccc2n1)N1CCCc2cc(Br)ccc21 | 74% (active) | 19% | -3 | 97% (active) | inactive | inactive | inactive | inactive |
| CN1CCCN(Cc2ccc(-c3cccc(NC(=O)c4cccc(C#N)c4)c3)cc2)CC1 | 64% (active) | 17% | -2 | 101% (active) | inactive | inactive | inactive | inactive |
| Cc1cc(F)ccc1-c1nc(NCCCN2CCCC2=O)nc2c1ccc(=O)n2-c1c(F)cccc1F | 80% (active) | -7% | -5 | 88% (active) | inactive | inactive | inactive | inactive |
| Cc1cc(F)ccc1[C@H]1CNCCN1C(=O)N(C)[C@@H](C)c1cc(C(F)(F)F)cc(C(F)(F)F)c1 | 99% (active) | 20% | 1 | 100% (active) | inactive | inactive | inactive | inactive |
| O=C(/C=C/c1ccc(Cl)c(Cl)c1)NCCCCCN1CCC(NC(=O)Nc2cccc(Cl)c2F)CC1 | 30% | 75% (active) | 4 | 101% (active) | inactive | inactive | inactive | inactive |
| O=C(NCCCCN1CCN(c2cccc3ccccc23)CC1)c1ccc(NC(=O)c2ccc(Cl)cc2)cc1 | 64% (active) | 38% | 6 | 101% (active) | inactive | inactive | inactive | inactive |

| SMILES | growth inhibition [1] | inhibition [2] | inhibition [3] [%] | growth inhibition [4] | outcome [5] | outcome [6] | outcome [7] | outcome [8] |
| --- | --- | --- | --- | --- | --- | --- | --- | --- |
| COc1ccc(C(=O)CCC(=O)N(Cc2ccc(-c3ccc(CNCCc4ccc(S(C)(=O)=O)cc4)cn3)cc2)Cc2ccc3c(c2)OCO3)cc1F | 41% | 13% | 3 | 95% (active) | inactive | inactive | inactive | inactive |
| O=C1C[C@@H]([S@@](=O)Cc2nccs2)N1CCOCCCCCCc1ccc(Cl)cc1 | 0% | -4% | 1 | 91% (active) | inactive | inactive | inactive | inactive |
| Cc1ccc(C)c(NC(=O)Nc2ccc(C)c(-c3ccc(C(=O)Nc4ccncc4)cc3)c2)c1 | 59% (active) | 46% | -3 | 98% (active) | inactive | inactive | inactive | inactive |
| Cc1ccc(N2CCN(C(=O)c3cccc(-c4cncc5nc(-c6ccco6)n(C)c45)c3)CC2)nc1 | 91% (active) | -13% | -1 | 94% (active) | inactive | inactive | inactive | inactive |
| CC(C)(C)c1ccc2nc(-c3ccc(C(=O)NCCCc4ccccc4)cc3)[nH]c2c1 | 14% | 11% | 5 | 95% (active) | inactive | inactive | inactive | inactive |
| O=C(Nc1cccc(CN2CCCN(Cc3ccccc3)CC2)c1)c1ccc(-c2ccccc2)cc1 | 8% | 45% | -1 | 85% (active) | inactive | inactive | inactive | inactive |
| O=C(Nc1ccc(OC2CCN(Cc3ccc(F)cc3)CC2)c(Cl)c1)c1ccc(F)cc1 | 95% (active) | 37% | -1 | 97% (active) | inactive | inactive | inactive | inactive |
| COc1ccccc1CNc1nc(Nc2ccccc2C)nc2ccccc12 | 67% (active) | 24% | -1 | 101% (active) | inactive | inactive | inactive | inactive |
| COc1ccc2nccc(N3CCC(SCCNCc4ccc5c(n4)NC(=O)CO5)C3)c2n1 (stereo not given) | 9% | 30% | -2 | 101% (active) | inactive | inactive | inactive | inactive |
| C#CCOc1ccc(N2C(N)=NC(N)=NC2(C)C)cc1 | -3% | 43% | 6 | 94% (active) | inactive | inactive | inactive | inactive |
| Cc1ccccc1CN1CCCN(Cc2ccc(C(=O)Nc3ccc(Cl)cc3)cc2)CC1 | 15% | 48% | 3 | 93% (active) | inactive | inactive | inactive | inactive |
| CC(=O)Nc1ncc(C(=O)Nc2cccc(-c3cccc(-c4nc5c(C)cccc5[nH]4)c3)c2)s1 | 64% (active) | 15% | 4 | 94% (active) | inactive | inactive | inactive | inactive |
| COc1cc2nc(NCCc3ccccc3)nc(NCCc3ccccc3)c2cc1OC | 100% (active) | 99% (active) | 2 | 101% (active) | inactive | inactive | inactive | inactive |
| CC(=O)c1cccc(S(=O)(=O)NCCCNc2nc3cc(C)cc(C)c3cc2C#N)c1 | 75% (active) | 11% | 1 | 95% (active) | inactive | inactive | inactive | inactive |
| O=C(/C=C/c1ccc(I)cc1)NCCCCCN1CCC(c2c[nH]c3ccc(O)cc23)CC1 | 1% | 14% | 2 | 97% (active) | inactive | inactive | inactive | inactive |
| Cc1cccc2[nH]c(-c3cccc(-c4ccc(NC(=O)NCc5ccccc5)cc4)c3)nc12 | 47% | 35% | -2 | 101% (active) | inactive | inactive | inactive | inactive |
| O=C(COc1ccccc1)N(Cc1ccc(-c2ccc(CNC3Cc4ccccc4C3)cc2)cc1)C1CCNCC1 | 8% | 26% | -1 | 100% (active) | inactive | inactive | inactive | inactive |
| CC(C)NCc1ccc(-c2ccc(-c3nc4ccc(C(F)(F)F)cc4[nH]3)s2)cc1 | 94% (active) | 30% | 1 | 101% (active) | inactive | inactive | inactive | inactive |
| COc1cc(Cc2cnc(N)nc2N)cc(OCCn2ccccc2=O)c1OC | -3% | 4% | 2 | 97% (active) | inactive | inactive | inactive | inactive |
| Cc1cc(Nc2cc(Cl)cc(Cl)c2)nc(N)n1 | 28% | -12% | 3 | 94% (active) | inactive | inactive | inactive | inactive |

Reference: PubChem BioAssay
